# Source: PubChem BioAssay (NCATS)
# Results filed as inconclusive are left out. Where a call stands in place of a potency, no number is given. Calls of active or inactive are those of the source. The call rests on the fitted dose curve; in most records, active means well fitted inhibition curve with a large enough effect; inconclusive means small, poorly fitted or top-dose-only effect; inactive means no such curve, though single readings can be large or run the other way.
# Test system: Zika virus NS2B-NS3 protease (linked construct)
# Assay: Primary screen NINDS Rhodamine qHTS for Zika virus inhibitors (AID 1347160); further: nearly all actives have a fitted effect of over 55% in size
# Settings: purified NS2B-NS3 protease, Rhodamine110 substrate fluorescence; series mostly up to 57.1 µM
# Summary of the method: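 Rhodamine110-peptide cleavage (1.5 µM substrate) by 25 nM linked NS2B-NS3 enzyme at pH 8.0 (Tris, Tween 20), after 15 min RT preincubation with compounds; 15-min fluorescence change normalized to controls and Hill-fitted.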
row,SMILES,Potency
1,C=C1[C@@H]2[C@H]3OC(=O)C(=C)[C@@H]3CC[C@@](C)(O)[C@@H]2C[C@@H]1O[C@@H]1O[C@H](CO)[C@@H](O)[C@H](O)[C@H]1O,inactive
2,C=CC(C)(C)O[C@@H]1O[C@H](CO[C@@H]2OC[C@](O)(CO)[C@H]2O)[C@@H](O)[C@H](O)[C@H]1O,inactive
3,COc1cccc2c1CCC[C@H]2CN(C)CCc1ccc2ccoc2c1,inactive
